Screening results: PubChem, several laboratories
In the library only some 3.9% were active in any assay of this set; here they are far more common.
3CLpro inhibitor = SARS-CoV 3CLpro protease inhibition | P0C6X7 | recombinant SARS-CoV 3CLpro, quenched FRET peptide cleavage | inhibition, % at 6 µM | actives 0.14% (n = 290,000); in the data active = inhibition above about 12%
PrPC TRFRET = inhibitors of human cell surface prion protein PrPC; P04156; TR-FRET read-out; inhibition, % at 13.8 µM; actives 0.43% (n = 370,000); AID 720596; in the data active = inhibition above about 24%
FBA Mtb inh = Mtb fructose-bisphosphate aldolase inhibition; P9WQA3; purified M. tuberculosis FBA, fluorescence read-out; inhibition, % at 1 µM; actives 2.3% (n = 360,000); in the data active = inhibition above about 27%
Target sequence (P9WQA3 whole entry, looked up): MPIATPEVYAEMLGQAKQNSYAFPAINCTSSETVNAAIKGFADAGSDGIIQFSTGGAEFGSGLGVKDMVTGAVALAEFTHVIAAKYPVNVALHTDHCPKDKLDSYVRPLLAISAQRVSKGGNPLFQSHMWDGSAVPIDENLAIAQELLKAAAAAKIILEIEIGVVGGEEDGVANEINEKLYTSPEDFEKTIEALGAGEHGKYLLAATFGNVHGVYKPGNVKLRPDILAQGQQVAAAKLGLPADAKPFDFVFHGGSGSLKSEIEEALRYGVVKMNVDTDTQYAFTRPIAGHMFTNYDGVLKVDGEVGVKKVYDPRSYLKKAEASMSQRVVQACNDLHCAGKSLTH
BH1578 lux ind = induces V. cholerae light production without autoinducers; V. cholerae BH1578 lux reporter, luminescence, 6 h; activation, % at 18.7 µM; actives 0.16% (n = 350,000); in the data active = activation mostly above about 9.7%, no sharp cut-off
GDH-TPI counter = inhibits GDH-TPI coupling enzymes, artifact for Mtb FBA screen; GDH-TPI coupled enzyme counterscreen, NADH absorbance; inhibition, % at 4.8 µM; actives 1.2% (n = 360,000); AID 588335; in the data active = inhibition above about 30%
Large screens that a line does not name were inactive.

CC(C)c1ccc(NC(=O)OC2CCC23CCC(c2ccccc2)CC3)cc1 (stereo not drawn)	none (no result: 3CLpro inhibitor, FBA Mtb inh, BH1578 lux ind, GDH-TPI counter)
O=C(N/N=C/c1c[nH]c2ccccc12)c1ccc(O)c(O)c1	GDH-TPI counter 36
COc1ccc(C2=NC(=O)NC2c2ccc(OC)cc2)cc1 (stereo not drawn)	none
CCOC(=O)c1ccc2nc(C(F)(F)F)[nH]c(=O)c2c1	FBA Mtb inh 42
COc1cccc2[nH]c3c(=O)n(CCCN4CCOCC4)cnc3c12	FBA Mtb inh 147.4
CC(C)(C)N1C(=O)NC(=O)/C(=C\c2ccc3c(c2)CCN3CCCCl)C1=O	GDH-TPI counter 32
CCOC(=O)c1c(-c2ccccc2)oc2ccc(OC(C)C(=O)O)cc12 (stereo not drawn)	FBA Mtb inh 165
CS(=O)(=O)N(CC(=O)NC1CCCCCC1)Cc1ccc(Cl)cc1	none
Cc1cc(C=O)c(O)cc1O	GDH-TPI counter 52.2
Cc1nc2c(S(=O)(=O)c3ccccc3)cnn2c(C)c1C	FBA Mtb inh 44
CCOCCCNC(=O)c1cn(CC)c2ccc(S(=O)(=O)N(C)C3CCCCC3)cc2c1=O	none
COc1ccc(NC(=S)NCCCCCC(=O)C[N+](=O)[O-])cc1	none
O=C(N/N=C/c1ccc(O)cc1)c1ccc(NC(=O)c2ccccc2Br)cc1	GDH-TPI counter 42
Cn1ccc2c(/C=C/c3ccc(F)cc3)cc3c(c21)C1CCC3O1 (stereo not drawn)	FBA Mtb inh 140 (no result: 3CLpro inhibitor, BH1578 lux ind, GDH-TPI counter)
Cc1cncc(NCc2cccc(Cl)c2)n1	FBA Mtb inh 118 (no result: 3CLpro inhibitor)
COc1cc(/C=N/NC(=S)NCc2ccco2)cc(OC)c1OC	GDH-TPI counter 37
CC(C)c1ccc(NC(=S)NNC(=O)c2cccs2)cc1	none
COc1ccccc1N(C)S(=O)(=O)c1ccc(C(=O)Nc2ccncc2)cc1	none (no result: 3CLpro inhibitor)
N#C/C(=C\c1c(N2CCOCC2)nc2ccccn2c1=O)C(=O)NC1CCS(=O)(=O)C1 (stereo not drawn)	FBA Mtb inh active
CCCOC(=O)C1=C(C)NC(=O)NC1c1cc2c(cc1Br)OCO2 (stereo not drawn)	none
N#Cc1c(-c2ccncc2)c2c([nH]c1=O)-c1ccccc1OC2	none (no result: FBA Mtb inh, BH1578 lux ind, GDH-TPI counter)
O=C(NC1CCCC1)C1(C(=O)C2CC2)CC(c2ccccc2C(F)(F)F)=NO1 (stereo not drawn)	none (no result: 3CLpro inhibitor, FBA Mtb inh, BH1578 lux ind, GDH-TPI counter)
CCN(CC)c1ccc(C=Nc2ccc(C)cc2C)c(O)c1	none
COC(=O)COc1ccc(/C=C2/SC(=O)N(CC(=O)N3CCCC3)C2=O)cc1Br	GDH-TPI counter 36
N#C/C(=C/c1ccncc1)c1nc2ccccc2s1	none
CCC1(C)Cc2ccccc2-c2nc3n(c(=O)c21)CCS3 (stereo not drawn)	none
CC1=C[C@H](C)[C@H](c2c(F)cccc2Cl)CC1=O	none (no result: PrPC TRFRET)
COc1ccc2cc(/C=C/C(=O)N3CCN(CC(=O)N4CCCCCC4)CC3)ccc2c1	FBA Mtb inh 30.1 (no result: PrPC TRFRET)
Cc1c(CCC(=O)N2CCC(C(=O)NCCCCCC(=O)O)CC2)c(=O)oc2cc3oc4c(c3cc12)CCCC4	none
COc1cc(C)nc(Nc2nc(C)c(C(C)=O)s2)n1	GDH-TPI counter 34.8
COc1ccc(-c2nnc(SCC(=O)NN=C/C=C\c3ccco3)n2-c2ccc(OC)cc2)cc1	none (no result: 3CLpro inhibitor, FBA Mtb inh, BH1578 lux ind, GDH-TPI counter)
CCc1n(CC(O)COC2CCCCC2)c2ccccc2[n+]1C (stereo not drawn)	none
CC(C)NS(=O)(=O)c1ccc(NC(=O)C(C)OC(=O)CCC2CCCC2)cc1 (stereo not drawn)	none (no result: 3CLpro inhibitor)
COC(=O)C1CN(Cc2ccccc2)CCS(=O)(=O)N1Cc1cn(Cc2ccccc2)nn1 (stereo not drawn)	none (no result: 3CLpro inhibitor, FBA Mtb inh, BH1578 lux ind, GDH-TPI counter)
O=C(N/N=C/C=C\c1ccccc1[N+](=O)[O-])c1ccncc1	none
CCOc1ccccc1OCCC(=O)NNC(=O)Cn1nc(C)cc1C	none (no result: 3CLpro inhibitor)
CCCn1nc(C(=O)NNC(=O)CSC(C)C(=O)Nc2cc(C)on2)c2ccccc2c1=O (stereo not drawn)	none
O=C(N/N=C/c1ccccn1)c1c[nH]c2ccccc12	none
CCCCN(CC)CCCNC(=S)Nc1ccc2nc(N3CCN(C)CC3)cc(C)c2c1	none
CCCCCCCCNC(=O)C1CSCCS(=O)(=O)N1Cc1ccc(OC)cc1 (stereo not drawn)	none (no result: 3CLpro inhibitor, FBA Mtb inh, BH1578 lux ind, GDH-TPI counter)
CCCCC(=O)Nc1ccc(C(=O)NNC(=S)NC(=O)c2ccco2)cc1	GDH-TPI counter 43.9
Cc1c(CC(=O)N2CCC(O)CC2)c(=O)oc2cc3c(cc12)CCC1(CCCCC1)O3	FBA Mtb inh 180.8 (no result: 3CLpro inhibitor)
c1ccc(Cn2nnnc2C(c2cccs2)N2CCc3ccccc3C2)cc1 (stereo not drawn)	none (no result: PrPC TRFRET)
COc1ccccc1-n1cnnc1SCC(=O)Nc1nc(C)c(Cl)cc1Cl	none
